{"source": "PubChem BioAssay (NCATS)", "note": "Results filed as inconclusive are left out. A call without a number means that no potency is given here. Active and inactive are the calls of the source. The call rests on the fitted dose curve; in most records, active means well fitted inhibition curve with a large enough effect; inconclusive means small, poorly fitted or top-dose-only effect; inactive means no such curve, though single readings can be large or run the other way."}
{"target": "Retinaldehyde dehydrogenase 3 (Homo sapiens) (UniProt P47895)", "assay": "qHTS for Inhibitors of the Aldehyde Dehydrogenase Family (ALDH1A3) Validation screen (AID 2061312); further: nearly all actives have a fitted effect of over 45% in size", "settings": "ALDH1A3 enzyme inhibition qHTS validation, fluorescence; series mostly up to 84.7 µM"}
{"smiles": "C/C(=C\\c1ccc(C(=O)O)cc1)c1ccc2c(c1)C(C)(C)CCC2(C)C", "Potency": "inactive"}
{"smiles": "CC(=O)/C(C)=N/O", "Potency": "inactive"}
{"smiles": "OCC1NCC(O)C(O)C1O", "note": "(stereo not given)", "Potency": "inactive"}
{"smiles": "CNc1ncnc2c1ncn2[C@H]1C[C@H](OP(=O)(O)O)[C@@H](COP(=O)(O)O)O1", "Potency": "inactive"}
{"smiles": "CCOC(=O)C1=C[C@]2(CC)CCCN3CCc4c(n1c1ccccc41)[C@@H]32", "Potency": "inactive"}
{"smiles": "CC(C)C[C@H](NC(=O)[C@H](O)[C@H](N)Cc1ccccc1)C(=O)O", "Potency": "inactive"}
{"smiles": "Cc1ccc(=O)n(-c2ccccc2)c1", "Potency": "inactive"}
{"smiles": "CN(C)C(=O)Oc1ccc[n+](C)c1", "Potency": "inactive"}
{"smiles": "COc1ccc(CCn2nnnc2C2(c3ccc(C)cc3)CC2)cc1", "Potency": "inactive"}
{"smiles": "CC(C)(C)NC[C@H](O)COc1nsnc1N1CCOCC1", "Potency": "inactive"}
{"smiles": "Cc1nc2sccn2c(=O)c1CCN1CCC(=C(c2ccc(F)cc2)c2ccc(F)cc2)CC1", "Potency": "inactive"}
{"smiles": "CCCCNc1ccc(C(=O)OCCN(C)C)cc1", "Potency": "inactive"}
{"smiles": "C[C@@H](O)[C@H]1C(=O)N2C(C(=O)O)=C(SCCN=CN)C[C@H]12", "Potency": "inactive"}
{"smiles": "CC(N)C(=O)OC(C)(C)Cc1ccc(Cl)cc1", "note": "(stereo not given)", "Potency": "inactive"}
{"smiles": "O=c1onc2n1-c1cc(Br)ccc1OC2", "Potency": "inactive"}
{"smiles": "O=C(O)CCCCCCCC(=O)O", "Potency": "inactive"}
{"smiles": "CCCOC(=O)c1c(-c2ccccc2)nc(CC)c(C(=O)SCC)c1CCC", "Potency": "inactive"}
{"smiles": "O=C(O)C1=CCNCC1", "Potency": "inactive"}
{"smiles": "C[C@]12CC[C@@H]3c4ccc(O)cc4C[C@@H](CCCCCCCCCS(=O)CCCC(F)(F)C(F)(F)F)[C@H]3[C@@H]1CC[C@@H]2O", "note": "(stereo not given in full)", "Potency": "inactive"}
{"smiles": "CSC(N)=NCCC[C@H](N)C(=O)O", "Potency": "inactive"}
{"smiles": "O=C(O)c1cc2cc(F)ccc2[nH]1", "Potency": "inactive"}
{"smiles": "C=C(C)C1CC=C(C(=O)O)CC1", "note": "(stereo not given)", "Potency": "inactive"}
{"smiles": "CN(C)CCCN1c2ccccc2Sc2ccccc21", "Potency": "inactive"}
{"smiles": "Cn1ccnc1", "Potency": "inactive"}
{"smiles": "c1ccc2c(c1)CC(N1CCN(c3cccc4c3OCCO4)CC1)C2", "Potency": "inactive"}
{"smiles": "N=C(N)SCCN", "Potency": "inactive"}
{"smiles": "N=C(N)c1ccccc1", "Potency": "inactive"}
{"smiles": "CSc1ccc(C(=O)c2[nH]c(=O)[nH]c2C)cc1", "Potency": "inactive"}
{"smiles": "COc1ccccc1N1CCN(CCCCN2C(=O)c3ccccc3C2=O)CC1", "Potency": "inactive"}
{"smiles": "Nc1nc2ccc(Cl)cc2n2c(-c3ccccc3)nnc12", "Potency": "inactive"}
{"smiles": "CO[C@H]1O[C@@H]2O[C@]3(C)CC[C@@H]4[C@@H](C)CC[C@H]([C@H]1C)[C@]24OO3", "Potency": "inactive"}
{"smiles": "Nc1ccc(N2C(=O)c3ccccc3C2=O)c(Cl)c1", "Potency": "inactive"}
{"smiles": "CN(C)C(N)=NCCC[C@H](N)C(=O)O", "Potency": "inactive"}
{"smiles": "COCc1nc2c([nH]1)c(=O)n(C)c(=O)n2CC(C)C", "Potency": "inactive"}
{"smiles": "CC1(C)CCC(NC(=O)[C@@H](N)CCC(=O)O)CC1", "Potency": "inactive"}
{"smiles": "C=CCc1ccccc1OCC(O)CNC(C)C", "note": "(stereo not given)", "Potency": "inactive"}
{"smiles": "CC(CCc1ccc(O)cc1)NCCc1ccc(O)c(O)c1", "note": "(stereo not given)", "Potency": "inactive"}
{"smiles": "CC(C)NC[C@H](O)COc1ccc(CC(N)=O)cc1", "Potency": "inactive"}
{"smiles": "CC(=O)SCC[N+](C)(C)C", "Potency": "inactive"}
{"smiles": "CC1(C)C(=O)N(CCN2CCC(C(=O)c3ccc(F)cc3)CC2)c2ccccc21", "Potency": "inactive"}
